Assay outcomes (PubChem BioAssay)
GASC-1 inh: human JMJD2C demethylase inhibition; inhibition, % at 2.35 µM; 0.069% of 330,000 active; GST-JMJD2C(1-420) H3K9me3 demethylation, DELFIA europium; Q9H3R0; AID 2099;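 active = more than half of a compound's replicate wells show inhibition beyond 50%, single wells judged on their own value; inconclusive = some, but no more than half, of replicates pass 50% inhibition; inactive = no replicate passes 50% inhibition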;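 note: signal counts dimethyl H3K9 product captured on neutravidin plate; 0% = median of DMSO wells and 100% = 0.3 times that DMSO median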
PREPL inh: human PREPL enzyme inhibition; AID 2751; inhibition, % at 5.96 µM; Q4J6C6; recombinant PREPL, fluorescence polarization activity-based probe; 0.68% of 320,000 active; in the data active = inhibition above about 43%;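 note: 0% = enzyme with DMSO and 100% = wells lacking enzyme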
VLA-4 inh: inhibition in a human VLA-4 binding assay | 0.2% of 330,000 active | inhibition, % (about 7 µM as worked out from the volumes in the protocol) | VLA-4 expressing cells, ligand binding flow cytometry | P13612; in the data active = inhibition above about 50%
Pemphigus Ab inh: human desmoglein-3 autoantibody binding inhibition; P32926; DSG3-coupled beads, scFv-anti-DSG3-GFP binding, flow cytometry; hits give low values; binding (percent of control), % at 10 µM; 0.48% of 310,000 active; AID 588358;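 active = binding more than 3 SD below its plate's average and above zero; inconclusive = below that plate limit but binding exactly zero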;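 note: hits lower antibody fragment binding to DSG3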
Target sequence (P32926 whole entry, looked up, the tested form may be a part): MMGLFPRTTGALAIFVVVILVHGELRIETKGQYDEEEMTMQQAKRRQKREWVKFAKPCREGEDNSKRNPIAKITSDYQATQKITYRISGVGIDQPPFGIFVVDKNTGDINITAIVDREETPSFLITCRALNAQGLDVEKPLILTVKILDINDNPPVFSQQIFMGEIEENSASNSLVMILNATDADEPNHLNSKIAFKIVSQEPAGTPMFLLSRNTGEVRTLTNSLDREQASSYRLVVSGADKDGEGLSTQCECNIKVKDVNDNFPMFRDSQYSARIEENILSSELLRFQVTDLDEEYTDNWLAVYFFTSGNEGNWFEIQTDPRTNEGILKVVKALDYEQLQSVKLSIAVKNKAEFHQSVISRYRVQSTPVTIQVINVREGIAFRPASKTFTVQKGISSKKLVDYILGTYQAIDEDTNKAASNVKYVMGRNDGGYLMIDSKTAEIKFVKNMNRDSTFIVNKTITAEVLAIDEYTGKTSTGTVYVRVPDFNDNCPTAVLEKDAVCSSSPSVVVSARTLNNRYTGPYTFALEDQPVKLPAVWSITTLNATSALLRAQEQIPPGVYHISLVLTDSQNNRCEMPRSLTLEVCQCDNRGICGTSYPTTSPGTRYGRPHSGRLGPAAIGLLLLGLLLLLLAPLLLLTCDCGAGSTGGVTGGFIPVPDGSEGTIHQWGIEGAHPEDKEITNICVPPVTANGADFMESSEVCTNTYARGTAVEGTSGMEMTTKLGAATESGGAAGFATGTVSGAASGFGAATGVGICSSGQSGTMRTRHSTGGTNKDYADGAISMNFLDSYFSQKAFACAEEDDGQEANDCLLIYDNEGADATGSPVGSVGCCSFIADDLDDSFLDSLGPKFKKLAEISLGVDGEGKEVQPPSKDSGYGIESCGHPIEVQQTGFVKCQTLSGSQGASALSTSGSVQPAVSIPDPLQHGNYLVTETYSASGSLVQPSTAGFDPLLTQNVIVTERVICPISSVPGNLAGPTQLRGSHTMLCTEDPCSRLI
GRK2 aptamer HTS: blocks RNA aptamer binding to human GRK2 | bead flow cytometry, FAM-aptamer displacement from GRK2 | inhibition of aptamer binding, % at 10 µM | 0.59% of 330,000 active;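 active = inhibition of aptamer binding above 40%, roughly 3 SD of noise, on plates passing a quality check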;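 note: median bead fluorescence of bound FAM aptamer so fluorescent compounds give negative values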
An asterisk follows results filed as active; ? = inconclusive; . = no result given; ! = not active in a repeat. A selection: hits, their analogues and other compounds. The true share with any hit is near 1.6%.

SMILES | GASC-1 inh | PREPL inh | VLA-4 inh | Pemphigus Ab inh | GRK2 aptamer HTS
O=C1[C@@H](Oc2ccccc2)[C@@H](c2ccccc2)N1c1ccccc1 | . | . | . | 96.1 | 41.0*
Cc1cc(NC(=O)C2CCCN2C(=O)Nc2cccc(Cl)c2)ccc1-n1cnnn1 (stereo not drawn) | -5.8 | -51.4 | 0.0 | 106.1 | 3.0
Nc1nc(CSC(=S)N2CCN(c3ccccc3)CC2)nc(Nc2ccccc2)n1 | -1.2 | -50.0 | 5.0 | 123.3 | 5.0
COc1ccccc1-c1cnn2c(NC3CCCC3)cc(C)nc12 | 1.4 | 1.2 | 10.0 | 85.9 | 0.0
COc1ccc(N2CC(C(=O)Nc3nnc(SCC(=O)Nc4ccc(NC(C)=O)cc4)s3)CC2=O)cc1 (stereo not drawn) | . | . | . | 85.0* | .
N#Cc1ccc(N=c2ssnc2Cl)cc1 | 57.7*! | -1.7 | -5.2 | 96.3 | 0.0
N#CCn1c2ccccc2c2nc3ccccc3nc21 | 1.8 | 1.2 | 1.8 | 96.9 | 0.0
CN(c1ccccc1)c1ccc(/C=N/NC(=O)CC#N)cc1 | 1.8 | 50.3* | 14.5 | 112.1 | 0.0
CN(Cc1ccccc1)C(=O)c1[nH]cnc1C(=O)Nc1ccc(Cl)cc1 | 1.8 | 3.3 | 20.2 | 109.2 | 1.0
O=C(c1cc([N+](=O)[O-])ccc1Cl)N1CCN(c2ccc(F)cc2)CC1 | 0.6 | 45.0* | 3.9 | 101.3 | 1.0
Cc1cc(NC(=O)CCCN2C(=O)c3cccc4cccc(c34)C2=O)no1 | -3.7 | -0.7 | -0.3 | 91.6* | 2.0
CCN(C(=O)COC(=O)/C=C/c1ccc(OC(F)F)c(OC)c1)C1CCS(=O)(=O)C1 (stereo not drawn) | 0.7 | 15.9 | 0.1 | 104.5 | 2.0
O=C(NCc1ccccc1)c1ccc(C(=O)NCc2ccccc2)cc1 | . | . | . | 78.8* | .
CC(C)Cn1c(N)cc(=O)n(C)c1=O | -0.2 | 2.8 | 61.5* | 99.7 | 0.0
O=[N+]([O-])c1ccc2c(c1)C(N1CCOCC1)/C(=C/COc1ccc(Cl)cc1Cl)O2 (stereo not drawn) | 11.9 | 39.0 | 8.0 | 99.1 | 4.0
CCn1nc([N+](=O)[O-])c2c(-c3nc4ccccc4o3)c(N)n(CCCOC)c2c1=O | -2.5 | 16.4 | -0.9 | 107.2 | 0.0
O=C(c1ccncc1)N1CCN(S(=O)(=O)c2ccc(F)cc2)CC1 | -26.6 | 2.8 | 12.4 | . | 1.0
Cc1ccc(SCCNC(=O)/C=C/c2cccc([N+](=O)[O-])c2)cc1 | 2.3 | 18.1 | 28.9 | 101.2 | 1.0
COc1cc(Sc2ccc(C)cc2)c(OC)cc1N | -11.7 | 47.2* | -6.7 | 80.1* | 34.0
Cc1ccn(C(=O)c2ccc(NC(=O)CC(C)C)cc2)n1 | -9.4 | 71.1* | 2.9 | 95.1 | 0.0
CC1(C)NC(=O)N(c2ccc([N+](=O)[O-])c(C(F)(F)F)c2)C1=O | . | 2.1 | 4.5 | . | 10.0
Cc1c(N=c2c(=O)c3ccccc3c2=O)c(=O)n(-c2ccccc2)n1C | 15.4 | 43.2* | 4.6 | . | 4.0
O=C(CNc1ccccc1)N/N=C/c1ccc([N+](=O)[O-])cc1 | -0.7 | 30.7 | 61.8* | 105.7 | 0.0
CCN(CC)c1ccc(/C=N/N2C(=O)c3ccccc3C2=O)cc1 | 11.7 | -0.7 | -2.3 | 63.3* | 4.0
CCCc1cc(=O)oc2cc(OCC(=O)NCC(O)c3ccccc3)ccc12 (stereo not drawn) | 0.8 | 0.0 | 5.1 | 0.7* | 0.0
SMILES | GASC-1 inh | PREPL inh | VLA-4 inh | Pemphigus Ab inh | GRK2 aptamer HTS
O=C(CNC(=O)/C=C/c1ccco1)N=Nc1c(O)[nH]c2ccccc12 | 4.9 | 8.0 | 2.4 | 45.0* | 50.0*
CCn1nc(C(=O)NNC(=O)C(Cc2ccccc2)NC(N)=O)c2ccccc2c1=O (stereo not drawn) | 7.9 | 4.2 | -11.6 | 144.4 | 0.0
Cc1ccc(NC(=O)Nc2ccc3c(c2)OCO3)nc1 | -2.5 | 0.8 | 17.8 | 6.9* | 2.0
CCCN1C(=O)c2ccc(C(=O)Nc3cc(C)ccc3O)cc2C1=O | 57.2* | 6.5 | 15.5 | 105.3 | 3.0
COc1ccc(C(=O)N/N=C/c2c[nH]c3ccccc23)cc1 | -24.3 | 1.4 | 2.2 | 112.0 | 0.0
COc1cccc(C(C(=O)NCC2CCCO2)N(C(=O)Cn2nnc3ccccc32)c2ccc(NC(C)=O)cc2)c1 (stereo not drawn) | 3.9 | 12.0 | -6.5 | 109.6 | 0.0
C[C@H]1CN([C@@H](C)CO)S(=O)(=O)c2ccc(Br)cc2O[C@H]1CN(C)C(=O)C1CCC1 | . | . | . | 109.4 | .
COc1ccccc1-n1cc(CN2CCN(CC=C(C)C)C(CCO)C2)cn1 (stereo not drawn) | -1.6 | 12.6 | -1.0 | 100.0 | 1.0
CCCSc1nc2c(c(=O)n(C)c(=O)n2C)n1C | 1.6 | 1.1 | 3.6 | 96.0 | 2.0
